Bioassay records as filed in PubChem.
Cruzain Triton: inhibitors of Trypanosoma cruzi cruzain with detergent | P25779 | purified cruzain, Z-FR-AMC fluorescence, 0.01% Triton | Potency, µM, inactives show max response, negative = inhibition, usual class: inhibitors | actives 0.43% (n = 200,000) | AID 1478;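 further: plate controls were neutral wells for no effect and buffer without enzyme for full effect; nearly all actives have a fitted effect of over 40% in size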
Target sequence (P25779 123-467 limits assumed): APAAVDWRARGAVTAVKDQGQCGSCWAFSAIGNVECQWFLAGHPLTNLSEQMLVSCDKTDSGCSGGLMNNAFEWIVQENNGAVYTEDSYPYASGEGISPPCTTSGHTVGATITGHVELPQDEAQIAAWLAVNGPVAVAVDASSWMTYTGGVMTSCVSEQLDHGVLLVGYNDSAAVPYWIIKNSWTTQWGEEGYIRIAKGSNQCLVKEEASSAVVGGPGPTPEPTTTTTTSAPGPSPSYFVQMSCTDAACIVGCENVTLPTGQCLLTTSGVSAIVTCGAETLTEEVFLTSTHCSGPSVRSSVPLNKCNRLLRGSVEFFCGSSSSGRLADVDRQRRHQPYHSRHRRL
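Steps: dispense cruzain (1.5 nM final) in acetate buffer pH 5.5 with DTT and 0.01% Triton X-100; pin-transfer compounds; incubate 15 min RT; add Z-FR-AMC (2 uM final); read fluorescence every 30 s, using the 60 s intensity change.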
Cruzain noTriton: inhibitors of Trypanosoma cruzi cruzain without detergent; P25779; purified cruzain, Z-FR-AMC fluorescence, no detergent; Potency, µM, for inactives: max response, negative = inhibition, hits mostly inhibitors; actives 2.3% (n = 200,000);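 further: plate controls were enzyme without inhibitor for no effect and buffer without enzyme for full effect; nearly all actives have a fitted effect of over 40% in size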
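Purified cruzain at 1.5 nM, pre-incubated 15 min with compound at room temperature in 100 mM sodium acetate pH 5.5, 5 mM DTT, 0.00005% Triton X-100. Reaction started with 2 uM Z-FR-AMC; AMC fluorescence increase over 60 s gives rate.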
* hit, by the source's call; ? = inconclusive; . = no result given; ! = not active in a repeat. The list is not random: actives were taken first. Their share in the collection is about 2.5%. The call rests on the fitted dose curve; in most records, active means well fitted curve in the direction sought with a large enough effect; inconclusive means small, poorly fitted or top-dose-only effect, or another doubt; inactive means no such curve, though single readings can be large; an effect the other way counts as inactive or inconclusive. Potency means the concentration at half of the fitted maximal effect.

SMILES | Cruzain Triton | Cruzain noTriton
O=C(C#Cc1ccccc1)c1cccc([N+](=O)[O-])c1 | 13µM* | -16%
O=C(NCCc1csc2nc(-c3cccc(F)c3)nn12)c1ccc(Br)o1 | -5% | 9%
CCc1ccc(-c2cn3c(n2)sc2cc(C(=O)NCCc4ccc(OC)cc4OC)ccc23)cc1 | -4% | 0%
Clc1ccc(Cl)c(Nc2ccnc(SCc3ccccc3)n2)c1 | -6% | -12%
O=C(N/N=C/c1ccc(-c2cccc(C(F)(F)F)c2)o1)c1ccccc1O | -6% | 10µM*
Brc1ccc(-c2nn3c(Cc4ccccc4)nnc3s2)o1 | 0% | 2%
Cc1ccccc1-c1ccc(Nc2ccc(N3CCOCC3)cc2)nn1 | -9% | 25µM*
CCc1cccc(C)c1NC(=O)Cn1c(=O)cc(C(F)(F)F)c2c(C)nn(C)c21 | -2% | -4%
CCOC(=O)c1sc(N/N=C/c2ccccc2)nc1C | -6% | ?
CN(C)Cc1ccccc1-c1cncnc1Nc1ccncc1 | 3% | 8%
COc1ccc(CNCc2ccc3c(c2)n(C)c(=O)n3C)cc1 | 0% | 11%
Cc1nn2c(=O)cc(COC(=O)c3ccc(NC(=O)c4cccc(Br)c4)cc3)nc2s1 | -1% | -11%
CCc1ccc(CSc2nc(-c3ccc(OC)cc3)nc3c2Cc2c(CO)cnc(C)c2O3)cc1 | -1% | 10%
CSc1ccc(CNC(=O)CN2C(=O)C3CCCCN3c3ccc(C(=O)N4CCCC4)cc32)cc1 (centres undefined) | -3% | 2%
NC(=O)CN1CCN(c2nc(-c3ccc(F)cc3)cs2)CC1 | -2% | 0%
CC1(O)/C=C\C=C(\CO)C2CC(C)(C)C2(O)CC1 (centres undefined) | 1% | -4%
CCc1ccccc1NC(=O)CSc1nc2c(oc3ccccc32)c(=O)n1-c1ccccc1 | -1% | -9%
Cc1c(C(=O)OC2CCC(C)CC2)[nH]c2c1C(=O)CC(c1ccc(N(C)C)cc1)C2 (centres undefined) | -1% | -3%
CCc1ccc(NC(=O)C2CCN(S(=O)(=O)c3ccc4[nH]c5c(c4c3)CCCCC5)CC2)cc1 | 1% | 10µM*
COc1ccc(CNC(=O)C2CCN(C(=O)c3ccc(-n4ccc5ccccc54)s3)CC2)cc1 | -3% | ?
O=c1c2c(-c3ccccc3)csc2ncn1/N=C/c1c2ccccc2cc2ccccc12 | -5% | 10µM*
Cc1nccc2c1[nH]c1ccccc12 | ? | 40µM*!
O=c1c(-c2cc(F)cc(F)c2)nc2cncnc2n1-c1ccccc1 | -2% | -13%
COc1ccc(-c2c(C)c3ccc(O)c(CN4CCN(CCO)CC4)c3oc2=O)cc1OC | -3% | -16%
O=C(CSc1nc(-c2ccccc2)c(-c2ccccc2)o1)Nc1nnc(-c2ccccc2)s1 | -4% | 10µM*
SMILES | Cruzain Triton | Cruzain noTriton
Cc1cc(NC(=O)c2ccc3nc(-c4ccccc4)c(-c4ccccc4)nc3c2)no1 | -5% | -21%
Cc1ccc(NC(=O)CC2S/C(=N/N=C/C=C/c3ccccc3)NC2=O)cc1Cl (centres undefined) | -2% | 5µM*
S=C(Nc1ccccc1)Nc1nc2ccccc2n1CCOc1ccc(Cl)cc1 | 3% | 10µM*
CCN(CC)c1ccc(CN(C(=O)Cc2coc3ccc(C)cc23)C2CCS(=O)(=O)C2)cc1 (centres undefined) | -7% | -6%
Cc1c(C(=O)NCc2ccc3c(c2)OCO3)oc2ccc(S(=O)(=O)N3CCCCC3)cc12 | 3% | ?
COc1ccc(-c2cn3nc(N4CCC(C(=O)Nc5cccc(Cl)c5)CC4)sc3n2)cc1 | -1% | ?
O=c1c2ccccc2[nH]c(=S)n1Cc1cccs1 | -3% | 25µM*
CCOC(=O)C1=C(CS(=O)(=O)c2ccc(C(C)(C)C)cc2)NC(=O)NC1c1cccc(OC)c1 (centres undefined) | -13% | 20%
CSc1nc2c(c(=O)[nH]1)C(c1cccs1)C1=C(CCCC1=O)N2 (centres undefined) | -1% | 3%
O=C(Cn1c2ccccc2c(=O)c2cc([N+](=O)[O-])ccc21)Nc1ccccc1Cl | -26% | ?
Cc1ccc(-c2nnn(CC(=O)N(c3ccc(F)cc3)C(C(=O)NC3CCCC3)c3ccco3)n2)o1 (centres undefined) | 2% | 10µM*
CCCN(C(=O)c1coc(=O)c2ccccc12)c1ccccc1C | -2% | -1%
O=C(N/N=C\c1ccc(-c2ccccc2[N+](=O)[O-])o1)C1COc2cc3ccccc3cc2O1 (centres undefined) | -2% | 7.9µM*
COc1ccc2cc3cc(C(=O)NCCc4ccccc4)sc3nc2c1Cl | -2% | 1%
CC(=O)c1ccc(NC(=O)C2CCC(CNS(=O)(=O)c3ccc(Br)s3)CC2)cc1 (centres undefined) | -4% | 1%
Cc1ccc(C)c(NC(=O)CSc2nc(-c3ccccc3)c(C#N)c(=O)[nH]2)c1 | -3% | 2%
CC(C)NCc1c(O)c(Br)cc2oc3c(c12)CCCC3 | 0% | 13µM*
